Screening results as filed in PubChem BioAssay.
Sampled rows, rich in hits. Any-hit rate of the full collection: about 3.4%.
MITF inh = blocks human microphthalmia-associated transcription factor | O75030 | AlphaScreen MITF homodimerization, bead proximity signal | inhibition, % at 2.6 µM | 650,000 tested, 0.91% active; in the data active means inhibition above about 50%
TEAD-YAP block = TEAD-YAP interaction inhibition. 640,000 tested, 1.4% active. inhibition, % at 9.12 µM. HEK-TIYL cells, TEAD-Gal4/YAP UAS-luciferase luminescence; in the data active means inhibition above about 32%
FBW7 activator = activators of human E3 ligase FBW7 | AlphaScreen FBW7–phospho-cyclin E peptide binding, activator screen | 650,000 tested, 0.13% active | Q969H0 | normalized activity (activation), % at 26.1 µM; in the data active means normalized activity above about 1.9%;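 further: purified mutant Fbw7 with reduced substrate affinity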
GPR151 activ = human GPR151 activation. Q8TDV0. 650,000 tested, 1% active. activation, % at 11.2 µM. PathHunter beta-arrestin GPR151 cells, luminescence; in the data active means activation above about 4.9%
Target sequence (Q8TDV0 whole entry, looked up): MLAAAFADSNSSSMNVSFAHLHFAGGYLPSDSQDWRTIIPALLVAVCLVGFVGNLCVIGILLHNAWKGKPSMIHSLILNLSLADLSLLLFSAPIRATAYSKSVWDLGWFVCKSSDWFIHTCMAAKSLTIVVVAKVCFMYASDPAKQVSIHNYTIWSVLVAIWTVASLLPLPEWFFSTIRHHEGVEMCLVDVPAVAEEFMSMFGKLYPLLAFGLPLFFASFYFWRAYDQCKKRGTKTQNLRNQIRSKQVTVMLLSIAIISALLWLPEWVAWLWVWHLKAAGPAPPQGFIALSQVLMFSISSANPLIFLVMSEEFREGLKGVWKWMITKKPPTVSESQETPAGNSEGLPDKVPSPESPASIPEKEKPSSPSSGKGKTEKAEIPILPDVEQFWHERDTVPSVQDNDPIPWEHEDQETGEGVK
Numbers stand for hits.

For O=[N+]([O-])c1ccccc1S(=O)(=O)N1CCN(c2ncccn2)CC1 the results were MITF inh inactive, TEAD-YAP block inactive, FBW7 activator inactive and GPR151 activ inactive.
For CC1CCN(Cc2ccccc2CO)CC1 the results were MITF inh inactive, TEAD-YAP block inactive, FBW7 activator inactive and GPR151 activ inactive.
For Cc1cc(OCC(O)CN2CCN(CCO)CC2)ccc1Cl (configuration not stated) the results were MITF inh inactive, TEAD-YAP block inactive, FBW7 activator inactive and GPR151 activ inactive.
`COCCNC(=S)NCCNc1nc2cc3c(cc2cc1C#N)OCO3` gave MITF inh inactive, TEAD-YAP block inactive, FBW7 activator inactive and GPR151 activ inactive.
`O=C(COc1ccc(Cl)cc1Cl)Nc1cccc(C(=O)O)c1` gave MITF inh inactive, TEAD-YAP block 97.2, FBW7 activator inactive and GPR151 activ inactive.
Screening O=C(Cc1ccc(Cl)cc1)NCc1cccs1 returned MITF inh inactive, TEAD-YAP block inactive, FBW7 activator 9.5 and GPR151 activ inactive.
C/C(=N\OC(=O)C1CC1)c1sc(-c2ccccc2)nc1C was read as MITF inh inactive, TEAD-YAP block inactive, FBW7 activator inactive and GPR151 activ inactive.
`COc1ccc(-c2noc(Nc3ccc(C(C)C)cc3)n2)cc1` gave MITF inh inactive, TEAD-YAP block inactive, FBW7 activator inactive and GPR151 activ inactive.
CC(C)C1CCC(Nc2ncc(-c3cccc(C(=O)NCCN(C)C)c3)n3ccnc23)CC1 (configuration not stated) was read as MITF inh inactive, TEAD-YAP block 38.5, FBW7 activator inactive and GPR151 activ inactive.
Screening COc1cc(/C=C2/C(=N)N3N=C(CC(C)C)SC3=NC2=O)ccc1OCCSc1ccc(C)cc1 returned MITF inh inactive, TEAD-YAP block inactive, FBW7 activator inactive and GPR151 activ inactive.
CCN(CC)C(=O)C1CCCN(c2nc(NCCO)c3[nH]cnc3n2)C1 (configuration not stated) was read as MITF inh inactive, TEAD-YAP block inactive, FBW7 activator inactive and GPR151 activ inactive.
COc1ccc(CCN(C)C2CCCN(Cc3nc(-c4ccccc4)no3)C2)cc1OC (configuration not stated) was read as MITF inh inactive, TEAD-YAP block inactive, FBW7 activator inactive and GPR151 activ inactive.
For Cc1ccc(C(=O)n2c(N)nc3ccccc32)cc1 the results were MITF inh inactive, TEAD-YAP block 90.7, FBW7 activator inactive and GPR151 activ inactive.
`OC1CCN(Cc2cccc(F)c2)CC1` gave MITF inh inactive, TEAD-YAP block inactive, FBW7 activator inactive and GPR151 activ inactive.
For CN(Cc1c(F)cccc1Cl)C(=O)CCl the results were MITF inh inactive, TEAD-YAP block 42.1, FBW7 activator inactive and GPR151 activ inactive.
Screening CCOC(=O)C1CCN(c2nc(-c3ccncc3)nc3cnccc23)CC1 returned MITF inh inactive, TEAD-YAP block 33, FBW7 activator inactive and GPR151 activ inactive.
`CCc1ccc(NC(=O)C(C)OC(=O)[C@H](Cc2c[nH]c3ccccc23)NC(N)=O)cc1` (some centres not stated) gave MITF inh inactive, TEAD-YAP block inactive, FBW7 activator inactive and GPR151 activ inactive.
Cc1ccc2c(c1)NC(=O)C(CC(=O)NCCN1CCN(c3cccc(C)c3C)CC1)O2 (configuration not stated) was read as MITF inh inactive, TEAD-YAP block inactive, FBW7 activator inactive and GPR151 activ inactive.
For NC(=O)C1CCN(C(=O)CCn2c(=S)[nH]c3ccccc3c2=O)CC1 the results were MITF inh inactive, TEAD-YAP block inactive, FBW7 activator inactive and GPR151 activ inactive.
For N#CCSc1ccc2nnc(-c3ccncc3)n2n1 the results were MITF inh inactive, TEAD-YAP block 40, FBW7 activator inactive and GPR151 activ inactive.
Screening CCC/C=N/NC(=O)c1cccc(O)c1 returned MITF inh inactive, TEAD-YAP block 34, FBW7 activator inactive and GPR151 activ inactive.
For COc1ccc(-c2csc3ncnc(NCCO)c23)cc1 the results were MITF inh inactive, TEAD-YAP block 38, FBW7 activator inactive and GPR151 activ inactive.
For COCCNc1ccnc2c(-c3cccc(C(=O)O)c3)cnn12 the results were MITF inh inactive, TEAD-YAP block 99, FBW7 activator inactive and GPR151 activ inactive.
Cn1c2ccccc2c(=O)c2ccccc21 was read as MITF inh inactive, TEAD-YAP block inactive, FBW7 activator inactive and GPR151 activ inactive.
Screening COc1ccc(-c2nnc3n2N=C(c2ccc(C)cc2)CS3)cc1OC returned MITF inh inactive, TEAD-YAP block 52, FBW7 activator inactive and GPR151 activ inactive.
Screening COc1ccc(/C=C/C(=O)c2ccc(O)cc2)cc1 returned MITF inh inactive, TEAD-YAP block 55.3, FBW7 activator inactive and GPR151 activ inactive.
COc1ccc(-n2nc(C(=O)c3ccccc3)c(C(F)(F)F)cc2=O)cn1 was read as MITF inh inactive, TEAD-YAP block 49, FBW7 activator inactive and GPR151 activ inactive.
`Cc1ccc(Cl)cc1N1CCN(C(=O)c2coc(=O)c3ccccc23)CC1` gave MITF inh inactive, TEAD-YAP block 61.2, FBW7 activator inactive and GPR151 activ inactive.
For C=CCn1c(SCC(=O)N2CCOCC2)nnc1-c1ccccc1O the results were MITF inh inactive, TEAD-YAP block inactive, FBW7 activator inactive and GPR151 activ inactive.
`Cc1ccc(C)c(OCC(=O)NNC(=O)c2ccccn2)c1` gave MITF inh inactive, TEAD-YAP block 37, FBW7 activator inactive and GPR151 activ inactive.
`CC1=NN(c2nc(-c3ccc(C)cc3)cs2)C(=O)C1C(c1ccccc1)C(C#N)C(N)=O` (configuration not stated) gave MITF inh inactive, TEAD-YAP block 75, FBW7 activator inactive and GPR151 activ inactive.
For CCOC(=O)c1ccc(NC(=O)CCSc2ccc(C)cc2)cc1 the results were MITF inh inactive, TEAD-YAP block inactive, FBW7 activator inactive and GPR151 activ inactive.
Screening COc1cccc2sc(N(C)c3ccccc3)nc12 returned MITF inh inactive, TEAD-YAP block 47, FBW7 activator inactive and GPR151 activ inactive.
Screening Cc1ccc(-c2cccc3cnc(Nc4cccc(C(=O)N5CCOCC5)c4)nc23)cn1 returned MITF inh inactive, TEAD-YAP block 32, FBW7 activator inactive and GPR151 activ inactive.
Screening CNC(=O)c1ccccc1Nc1cc(NC(=O)Cc2c(Cl)cccc2Cl)ncc1C(F)(F)F returned MITF inh inactive, TEAD-YAP block 56, FBW7 activator inactive and GPR151 activ inactive.
For CCC(=O)Oc1ccc(-c2cnc3ccccc3n2)cc1 the results were MITF inh inactive, TEAD-YAP block 41, FBW7 activator inactive and GPR151 activ inactive.
Screening COc1ccccc1-n1c(CNC(=O)c2ccco2)nnc1SCC(=O)Nc1cc(C(F)(F)F)ccc1Cl returned MITF inh inactive, TEAD-YAP block inactive, FBW7 activator inactive and GPR151 activ inactive.
Screening CCCc1cc(Nc2ccc(NC(C)=O)cc2)n2ncnc2n1 returned MITF inh inactive, TEAD-YAP block inactive, FBW7 activator inactive and GPR151 activ inactive.
